Measurements from PubChem BioAssay (NCI).
This is part of a sample that, as a whole, favours compounds with a hit. Of some 83,000 tested, about 20% had one in any assay.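 Activity criterion: percent growth below 10, measured after cells in 96-well plates were exposed to a single compound concentration for 48 hours.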 Calls of active or inactive are those of the source.

How the values were obtained:
Assay in all cases: NCI-60 one-dose screen, 48 h (100 = growth as untreated, 0 = no growth, -100 = all killed)
Settings in all cases: 10 µM unless noted
SR leukemia = system: SR leukemia
RPMI-8226 leukemia = system: RPMI-8226 leukemia
OVCAR-8 ovarian = system: OVCAR-8 ovarian
OVCAR-5 ovarian = system: OVCAR-5 ovarian
OVCAR-4 ovarian = system: OVCAR-4 ovarian
SK-OV-3 ovarian = system: SK-OV-3 ovarian
IGROV1 ovarian = system: IGROV1 ovarian
OVCAR-3 ovarian = system: OVCAR-3 ovarian
HS 578T breast = system: HS 578T breast
NCI/ADR-RES ovarian = system: NCI/ADR-RES ovarian
T-47D breast = system: T-47D breast
BT-549 breast = system: BT-549 breast
MDA-MB-435 melanoma = system: MDA-MB-435 melanoma
SW-620 colon = system: SW-620 colon
MCF7 breast = system: MCF7 breast
HCT-116 colon = system: HCT-116 colon
HCC-2998 colon = system: HCC-2998 colon
KM12 colon = system: KM12 colon

Measured: growth

COc1cc(/C=N/O)nc(-c2ccccn2)c1
active: SR leukemia 9.23% | NCI/ADR-RES ovarian 4.37%
inactive: RPMI-8226 leukemia 18.7% | OVCAR-8 ovarian 17.6% | OVCAR-5 ovarian 45.3% | OVCAR-4 ovarian 22.2% | SK-OV-3 ovarian 28.6% | IGROV1 ovarian 19.2% | OVCAR-3 ovarian 18.2% | HS 578T breast 65% | T-47D breast 37.5% | BT-549 breast 33.7% | MDA-MB-435 melanoma 23.6% | SW-620 colon 27.4% | MCF7 breast 15.9% | HCT-116 colon 20.9% | HCC-2998 colon 26.4% | KM12 colon 23%

COc1ccc2[nH]c(=O)c(CN3CCN(c4nccc(-c5ccc(Cl)cc5)n4)CC3)cc2c1
inactive: SR leukemia 70.3% | RPMI-8226 leukemia 73.6% | OVCAR-8 ovarian 66% | OVCAR-5 ovarian 98.5% | OVCAR-4 ovarian 71.4% | SK-OV-3 ovarian 94.9% | IGROV1 ovarian 106% | OVCAR-3 ovarian 100% | HS 578T breast 72.9% | NCI/ADR-RES ovarian 82.4% | T-47D breast 73.6% | BT-549 breast 91.2% | MDA-MB-435 melanoma 97.9% | SW-620 colon 89.5% | MCF7 breast 83.5% | HCT-116 colon 86.4% | HCC-2998 colon 105% | KM12 colon 90.6%

CC1(C)CC[C@]2(C(=O)O)CC[C@]3(C)C(=CC[C@@H]4[C@@]5(C)Cc6c([nH]c7ccccc67)C(C)(C)[C@@H]5CC[C@]43C)[C@@H]2C1
active: HCT-116 colon 8.26%
inactive: SR leukemia 41.3% | RPMI-8226 leukemia 23.2% | OVCAR-8 ovarian 35% | OVCAR-5 ovarian 80.9% | OVCAR-4 ovarian 36.8% | SK-OV-3 ovarian 62.4% | IGROV1 ovarian 58% | OVCAR-3 ovarian 37.2% | HS 578T breast 75.2% | NCI/ADR-RES ovarian 34.2% | T-47D breast 49.5% | BT-549 breast 61.5% | MDA-MB-435 melanoma 79.3% | SW-620 colon 23.1% | MCF7 breast 19.4% | HCC-2998 colon 38.7% | KM12 colon 17.7%

C#CCNC(=O)c1cccc2c1cc(C)n2-c1nc2c(c(NCc3ccccc3)n1)CCCC2
inactive: OVCAR-8 ovarian 12.8%
active: SR leukemia 6.53% | RPMI-8226 leukemia 0.445% | OVCAR-5 ovarian 8.62% | OVCAR-4 ovarian -11.8% | SK-OV-3 ovarian 2.45% | IGROV1 ovarian -21.7% | OVCAR-3 ovarian -61.2% | HS 578T breast 8.06% | NCI/ADR-RES ovarian 1.28% | T-47D breast -11.6% | BT-549 breast -38.7% | MDA-MB-435 melanoma -61.3% | SW-620 colon -4.61% | MCF7 breast -0.959% | HCT-116 colon -41.5% | HCC-2998 colon -84.2% | KM12 colon -43.6%

O=C(NCCNc1nccc(-c2c(-c3cccc(F)c3)nc3sccn23)n1)c1ccc(Cl)cc1
inactive: SR leukemia 46.5% | RPMI-8226 leukemia 62.4% | OVCAR-8 ovarian 55.1% | OVCAR-5 ovarian 88.3% | OVCAR-4 ovarian 77.9% | SK-OV-3 ovarian 80.9% | IGROV1 ovarian 22.5% | OVCAR-3 ovarian 75.7% | HS 578T breast 74.8% | NCI/ADR-RES ovarian 74.3% | T-47D breast 49% | BT-549 breast 75.9% | MDA-MB-435 melanoma 32.1% | SW-620 colon 65.2% | MCF7 breast 27.7% | HCT-116 colon 33% | HCC-2998 colon 90.1% | KM12 colon 62.8%

C=C(C)[C@@H]1CC[C@]2(CN)CC[C@]3(C)[C@H](CC[C@@H]4[C@@]5(C)CCCNC(C)(C)[C@@H]5CC[C@]43C)[C@@H]12
active: SR leukemia -38.7% | RPMI-8226 leukemia -43.8% | OVCAR-8 ovarian -59.6% | OVCAR-5 ovarian -23% | OVCAR-4 ovarian -70.9% | IGROV1 ovarian -81.9% | OVCAR-3 ovarian -85.8% | HS 578T breast -42.3% | NCI/ADR-RES ovarian -52% | T-47D breast -10.1% | MDA-MB-435 melanoma -96.2% | SW-620 colon -84.5% | MCF7 breast -66.1% | HCT-116 colon -95.5% | HCC-2998 colon -80.6% | KM12 colon -85.4%
inactive: SK-OV-3 ovarian 86.1% | BT-549 breast 84.6%

c1ccc2cc(Cn3c(-c4cccc5ccccc45)[n+](Cc4ccc5ccccc5c4)c4c5ccccc5c5ccccc5c43)ccc2c1
active: SR leukemia -56% | RPMI-8226 leukemia -38.7% | OVCAR-8 ovarian -67% | OVCAR-5 ovarian -76.7% | OVCAR-4 ovarian -80% | SK-OV-3 ovarian -79.4% | IGROV1 ovarian -71.8% | OVCAR-3 ovarian -89.4% | HS 578T breast -42.1% | T-47D breast -70.8% | BT-549 breast -70.5% | MDA-MB-435 melanoma -83.7% | SW-620 colon -78.2% | MCF7 breast -64.7% | HCT-116 colon -73.5% | HCC-2998 colon -84.7% | KM12 colon -82.2%
inactive: NCI/ADR-RES ovarian 17.7%

CC1=CCC(OC(=O)C(C)(O)CCC(O)(C(=O)OC2(C)C=CC(O)(C(C)C)CC2)C(C)C)(C(C)C)CC1 (stereo unspecified)
inactive: SR leukemia 103% | RPMI-8226 leukemia 107% | OVCAR-8 ovarian 105% | OVCAR-5 ovarian 108% | OVCAR-4 ovarian 109% | SK-OV-3 ovarian 105% | IGROV1 ovarian 101% | OVCAR-3 ovarian 108% | HS 578T breast 105% | NCI/ADR-RES ovarian 108% | T-47D breast 93.9% | BT-549 breast 114% | MDA-MB-435 melanoma 104% | SW-620 colon 103% | MCF7 breast 97.9% | HCT-116 colon 101% | HCC-2998 colon 112% | KM12 colon 108%

CCCCCCNC(=O)Nc1ccc2cc3ccc(NC(=O)NCCCCCC)cc3nc2c1
active: SR leukemia -33% | RPMI-8226 leukemia 0.729% | OVCAR-8 ovarian -82.7% | OVCAR-5 ovarian 9.67% | OVCAR-3 ovarian -5.6% | HS 578T breast -53.7% | T-47D breast -24.8% | MDA-MB-435 melanoma -83.6% | SW-620 colon -78.1% | MCF7 breast -57.4% | HCT-116 colon -18.9% | HCC-2998 colon -24.5%
inactive: OVCAR-4 ovarian 56.9% | SK-OV-3 ovarian 13.2% | IGROV1 ovarian 11.4% | NCI/ADR-RES ovarian 100% | BT-549 breast 89.4% | KM12 colon 19.4%

Oc1cccc(CCc2ccc(Oc3cc(CCc4cccc(O)c4)cc(O)c3O)cc2)c1
inactive: SR leukemia 35.9% | RPMI-8226 leukemia 39.5% | OVCAR-8 ovarian 75.3% | OVCAR-5 ovarian 107% | OVCAR-4 ovarian 58.9% | SK-OV-3 ovarian 94.8% | IGROV1 ovarian 41.7% | OVCAR-3 ovarian 63.8% | HS 578T breast 84.4% | NCI/ADR-RES ovarian 82.1% | T-47D breast 73% | BT-549 breast 82% | MDA-MB-435 melanoma 68.6% | SW-620 colon 79% | MCF7 breast 77.8% | HCT-116 colon 73.2% | HCC-2998 colon 92% | KM12 colon 81.5%

Brc1ccc2[nH]cc(-c3cncn3CCc3ccccc3)c2c1
inactive: SR leukemia 40.7% | RPMI-8226 leukemia 29.7% | OVCAR-8 ovarian 66.9% | OVCAR-5 ovarian 71% | OVCAR-4 ovarian 25.9% | SK-OV-3 ovarian 64.9% | IGROV1 ovarian 76.9% | OVCAR-3 ovarian 36.7% | HS 578T breast 12.8% | NCI/ADR-RES ovarian 49.6% | T-47D breast 22.9% | BT-549 breast 41.3% | MDA-MB-435 melanoma 57.5% | SW-620 colon 72.2% | MCF7 breast 48.9% | HCT-116 colon 43% | HCC-2998 colon 72.5% | KM12 colon 68%

C/C=C(\C)C(=O)NC1=CC[C@@]2(C)C(=CCC3C2CC[C@@]2(C)C3CC[C@@H]2C(C)N(C)C)C1=O (stereo partly specified)
inactive: SR leukemia 27.7% | OVCAR-8 ovarian 65.9% | OVCAR-5 ovarian 85.8% | SK-OV-3 ovarian 114% | IGROV1 ovarian 40.4% | OVCAR-3 ovarian 29.3% | HS 578T breast 56.8% | NCI/ADR-RES ovarian 55.7% | T-47D breast 46.7% | BT-549 breast 37.6% | MCF7 breast 10.3% | HCT-116 colon 10.4% | HCC-2998 colon 31.3% | KM12 colon 19.6%
active: RPMI-8226 leukemia 3.85% | OVCAR-4 ovarian 1.84% | MDA-MB-435 melanoma -2.62% | SW-620 colon -11%

Cc1cc2nc3c4cccc(O)c4n(CCN(C)C)c3nc2cc1C
inactive: OVCAR-8 ovarian 38% | OVCAR-5 ovarian 55.3% | OVCAR-4 ovarian 44.4% | SK-OV-3 ovarian 46.3% | IGROV1 ovarian 19.1% | OVCAR-3 ovarian 45.4% | HS 578T breast 72.8% | NCI/ADR-RES ovarian 32.3% | T-47D breast 64.3% | BT-549 breast 77.4% | MDA-MB-435 melanoma 45.4% | SW-620 colon 20.6% | MCF7 breast 23.5% | HCT-116 colon 22% | HCC-2998 colon 24.5% | KM12 colon 37.7%
active: SR leukemia 4.12% | RPMI-8226 leukemia -5.71%

CCN(CC)CCn1c(=O)c2cc(OC)c(OC)cc2c2ccc3cc4c(cc3c21)OCO4
active: SR leukemia -14.9% | RPMI-8226 leukemia 3.16% | HCT-116 colon 8.5%
inactive: OVCAR-8 ovarian 53.2% | OVCAR-5 ovarian 64.9% | OVCAR-4 ovarian 66.4% | SK-OV-3 ovarian 32.8% | IGROV1 ovarian 29% | OVCAR-3 ovarian 62.4% | HS 578T breast 64.3% | NCI/ADR-RES ovarian 29.9% | T-47D breast 39.1% | BT-549 breast 26.2% | MDA-MB-435 melanoma 50.4% | SW-620 colon 26% | MCF7 breast 16.1% | HCC-2998 colon 74.9% | KM12 colon 41.9%

COc1cccc(-c2nc3occn3c2-c2ccnc(NCCNS(=O)(=O)c3ccc(C(F)(F)F)cc3)n2)c1
active: HS 578T breast -23.5%
inactive: SR leukemia 96.6% | RPMI-8226 leukemia 69.2% | OVCAR-8 ovarian 90.8% | OVCAR-5 ovarian 116% | OVCAR-4 ovarian 83.7% | SK-OV-3 ovarian 103% | IGROV1 ovarian 80.6% | OVCAR-3 ovarian 96.7% | NCI/ADR-RES ovarian 99.4% | T-47D breast 41.1% | BT-549 breast 96.5% | MDA-MB-435 melanoma 70.4% | SW-620 colon 113% | MCF7 breast 80.9% | HCT-116 colon 92.9% | HCC-2998 colon 133% | KM12 colon 98.9%

CC(Oc1ccc(C(=O)O)cc1C(F)(F)F)c1ccc(Oc2ccccc2)cn1 (stereo unspecified)
inactive: SR leukemia 71.7% | RPMI-8226 leukemia 99.9% | OVCAR-8 ovarian 96.6% | OVCAR-5 ovarian 102% | OVCAR-4 ovarian 106% | SK-OV-3 ovarian 124% | IGROV1 ovarian 98.4% | OVCAR-3 ovarian 104% | HS 578T breast 99.6% | NCI/ADR-RES ovarian 75.2% | T-47D breast 100% | BT-549 breast 89.1% | MDA-MB-435 melanoma 77.4% | SW-620 colon 103% | MCF7 breast 89.5% | HCT-116 colon 103% | HCC-2998 colon 108% | KM12 colon 92.2%

Cc1cc2c(C(=O)NCC#N)cccc2n1-c1nc2c(c(NCc3ccccc3)n1)CCCC2
inactive: HS 578T breast 12%
active: SR leukemia 4.15% | RPMI-8226 leukemia 5.03% | OVCAR-8 ovarian 8.66% | OVCAR-5 ovarian 1.88% | OVCAR-4 ovarian -8.8% | SK-OV-3 ovarian -6.94% | IGROV1 ovarian -22.1% | OVCAR-3 ovarian -59.9% | NCI/ADR-RES ovarian 1.16% | T-47D breast -16.6% | BT-549 breast -34.8% | MDA-MB-435 melanoma -59.8% | SW-620 colon 2.79% | MCF7 breast 1.12% | HCT-116 colon -14.4% | HCC-2998 colon -87.6% | KM12 colon -38.7%
